Assay results from PubChem BioAssay (Tox21).
Inconclusive results are not listed. A call without a number means that no potency is given here. The source made the active and inactive calls. The call rests on the fitted dose curve; in most records, active means well fitted curve in the direction sought with a large enough effect in the repeat runs; inconclusive means weak or mixed curves; inactive means no such curve, though single readings can be large; an effect the other way counts as inactive or inconclusive.

Experiments:
[1] = molecular target: Cytochrome P450 2C9 (Homo sapiens) (UniProt P11712); experiment: Cytochrome P450 Family 2 Subfamily C Member 9 (CYP2C9) small molecule antagonists: luciferase reporter qHTS assay (AID 1671198); further: nearly all actives have a fitted effect of over 50% in size; further: potency means the concentration at half of the fitted maximal effect; on activity change, negative = inhibition: series mostly up to about 120 µM
Summary of the method: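 P450-Glo proluciferin substrate with CYP2C9 enzyme; 10 min RT preincubation, then NADPH regeneration 1 h at 37C; luciferin detection reagent 20 min RT, luminescence in relative luminescence units.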

[2] = molecular target: Cytochrome P450 1A2 (Homo sapiens) (UniProt P05177); experiment: Cytochrome P450 Family 1 Subfamily A Member 2 (CYP1A2) small molecule antagonists: luciferase reporter qHTS assay (AID 1671199); further: nearly all actives have a fitted effect of over 50% in size; further: potency means the concentration at half of the fitted maximal effect; on activity change, negative = inhibition: series mostly up to about 120 µM
Summary of the method: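 P450-Glo CYP1A2, 1536-well qHTS: enzyme/proluciferin substrate + cpd (DMSO), 10 min RT; NADPH regen, 1 h RT; detection reagent, 20 min; luminescence, RLU.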

[3] = molecular target: Cytochrome P450 3A4 (Homo sapiens) (UniProt P08684); experiment: Cytochrome P450 Family 3 Subfamily A Member 4 (CYP3A4) small molecule antagonists: luciferase reporter qHTS assay (AID 1671201); further: series mostly up to about 120 µM; nearly all actives have a fitted effect of over 50% in size
Summary of the method: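 CYP3A4 activity was followed with a P450-Glo proluciferin substrate. Test compounds in DMSO were preincubated 10 min; NADPH regeneration then ran 1 h, and light output was read 20 min after detection reagent.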

[4] = molecular target: Cytochrome P450 2C19 (Homo sapiens) (UniProt P33261); experiment: Cytochrome P450 Family 2 Subfamily C Member 19 (CYP2C19) small molecule antagonists: luciferase reporter qHTS assay (AID 1671197); further: nearly all actives have a fitted effect of over 65% in size; further: potency means the concentration at half of the fitted maximal effect; on activity change, negative = inhibition: series mostly up to about 120 µM
Summary of the method: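 P450-Glo CYP2C19 system: enzyme-substrate mix with compound 10 min at room temperature, then NADPH regeneration solution, 1 h at 37C. Proluciferin-to-luciferin conversion detected by luminescence after 20 min with detection reagent; ketoconazole as positive control.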

[5] = molecular target: Voltage-gated inwardly rectifying potassium channel KCNH2 (Homo sapiens) (UniProt Q12809); experiment: Human Ether-a-go-go-Related Gene (hERG) channel small molecule antagonists: fluorescence cell-based qHTS assay (AID 1671200);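 further: hERG-expressing U2OS cells given a thallium stimulus after FluxOR II dye loading; series mostly up to about 77 µM; nearly all actives have a fitted effect of over 50% in size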
Summary of the method: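 In this thallium-flux screen, overnight-cultured U2OS cells bearing the channel are dye-loaded in darkness for an hour, rested 10 min at room temperature, and then monitored kinetically at 480/540 nm for two minutes post-stimulus.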

Chain of Voltage-gated inwardly rectifying potassium channel KCNH2 (Homo sapiens) (Q12809 whole entry, looked up): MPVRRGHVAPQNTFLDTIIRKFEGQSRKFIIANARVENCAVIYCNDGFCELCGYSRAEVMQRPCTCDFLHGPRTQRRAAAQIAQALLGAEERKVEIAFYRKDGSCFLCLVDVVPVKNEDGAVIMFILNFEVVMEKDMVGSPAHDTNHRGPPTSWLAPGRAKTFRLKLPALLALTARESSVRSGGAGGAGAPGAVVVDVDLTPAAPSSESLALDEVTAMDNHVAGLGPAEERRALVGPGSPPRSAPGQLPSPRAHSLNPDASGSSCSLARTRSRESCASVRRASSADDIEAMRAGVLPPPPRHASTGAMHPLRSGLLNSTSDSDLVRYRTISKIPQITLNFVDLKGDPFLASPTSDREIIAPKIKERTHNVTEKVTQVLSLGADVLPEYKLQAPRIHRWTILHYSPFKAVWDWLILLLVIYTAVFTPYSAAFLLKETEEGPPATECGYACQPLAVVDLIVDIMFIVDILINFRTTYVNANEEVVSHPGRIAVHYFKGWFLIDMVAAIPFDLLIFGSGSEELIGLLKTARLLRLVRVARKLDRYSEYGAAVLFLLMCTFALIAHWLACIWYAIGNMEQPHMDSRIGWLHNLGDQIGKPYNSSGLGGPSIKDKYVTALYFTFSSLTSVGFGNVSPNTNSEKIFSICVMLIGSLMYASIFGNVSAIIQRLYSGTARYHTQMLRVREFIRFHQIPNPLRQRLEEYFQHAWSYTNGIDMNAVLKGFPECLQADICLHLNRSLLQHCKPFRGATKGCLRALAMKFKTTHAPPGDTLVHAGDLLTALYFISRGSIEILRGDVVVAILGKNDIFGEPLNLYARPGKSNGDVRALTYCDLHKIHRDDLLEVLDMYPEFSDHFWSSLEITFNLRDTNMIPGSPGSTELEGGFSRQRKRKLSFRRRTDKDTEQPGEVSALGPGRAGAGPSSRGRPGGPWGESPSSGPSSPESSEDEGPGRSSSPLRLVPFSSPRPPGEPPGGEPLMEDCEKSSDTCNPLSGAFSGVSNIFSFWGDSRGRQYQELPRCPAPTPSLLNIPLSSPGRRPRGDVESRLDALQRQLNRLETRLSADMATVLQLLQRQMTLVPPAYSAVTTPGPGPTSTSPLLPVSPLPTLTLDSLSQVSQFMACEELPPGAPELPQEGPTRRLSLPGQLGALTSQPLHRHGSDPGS
Chain of Cytochrome P450 2C19 (Homo sapiens) (P33261 whole entry, looked up): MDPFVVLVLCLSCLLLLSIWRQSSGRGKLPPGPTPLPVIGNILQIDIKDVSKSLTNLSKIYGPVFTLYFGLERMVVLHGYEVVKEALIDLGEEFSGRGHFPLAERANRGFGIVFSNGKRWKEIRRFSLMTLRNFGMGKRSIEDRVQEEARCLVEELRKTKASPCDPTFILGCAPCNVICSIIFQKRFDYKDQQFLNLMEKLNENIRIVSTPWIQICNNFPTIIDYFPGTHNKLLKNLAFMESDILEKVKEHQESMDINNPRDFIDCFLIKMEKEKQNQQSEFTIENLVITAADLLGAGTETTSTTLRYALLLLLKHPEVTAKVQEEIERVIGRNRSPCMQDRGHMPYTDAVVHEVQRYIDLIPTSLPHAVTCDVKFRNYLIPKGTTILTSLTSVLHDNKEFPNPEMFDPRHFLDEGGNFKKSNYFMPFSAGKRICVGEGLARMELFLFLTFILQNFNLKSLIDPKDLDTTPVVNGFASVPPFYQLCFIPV
Chain of Cytochrome P450 2C9 (Homo sapiens) (P11712 whole entry, looked up): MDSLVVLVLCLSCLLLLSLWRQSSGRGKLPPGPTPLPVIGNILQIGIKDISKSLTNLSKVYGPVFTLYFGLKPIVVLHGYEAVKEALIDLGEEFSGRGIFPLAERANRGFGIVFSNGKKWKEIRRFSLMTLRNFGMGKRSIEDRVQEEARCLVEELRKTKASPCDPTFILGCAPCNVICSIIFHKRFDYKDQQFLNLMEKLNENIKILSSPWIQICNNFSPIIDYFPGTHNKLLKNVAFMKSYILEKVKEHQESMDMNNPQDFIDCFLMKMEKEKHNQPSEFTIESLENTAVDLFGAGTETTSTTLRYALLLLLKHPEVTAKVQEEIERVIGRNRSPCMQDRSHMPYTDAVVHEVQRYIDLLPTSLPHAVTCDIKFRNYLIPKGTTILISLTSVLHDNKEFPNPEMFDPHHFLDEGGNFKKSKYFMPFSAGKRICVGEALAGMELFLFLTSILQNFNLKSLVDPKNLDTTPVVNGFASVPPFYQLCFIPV
Chain of Cytochrome P450 1A2 (Homo sapiens) (P05177 whole entry, looked up): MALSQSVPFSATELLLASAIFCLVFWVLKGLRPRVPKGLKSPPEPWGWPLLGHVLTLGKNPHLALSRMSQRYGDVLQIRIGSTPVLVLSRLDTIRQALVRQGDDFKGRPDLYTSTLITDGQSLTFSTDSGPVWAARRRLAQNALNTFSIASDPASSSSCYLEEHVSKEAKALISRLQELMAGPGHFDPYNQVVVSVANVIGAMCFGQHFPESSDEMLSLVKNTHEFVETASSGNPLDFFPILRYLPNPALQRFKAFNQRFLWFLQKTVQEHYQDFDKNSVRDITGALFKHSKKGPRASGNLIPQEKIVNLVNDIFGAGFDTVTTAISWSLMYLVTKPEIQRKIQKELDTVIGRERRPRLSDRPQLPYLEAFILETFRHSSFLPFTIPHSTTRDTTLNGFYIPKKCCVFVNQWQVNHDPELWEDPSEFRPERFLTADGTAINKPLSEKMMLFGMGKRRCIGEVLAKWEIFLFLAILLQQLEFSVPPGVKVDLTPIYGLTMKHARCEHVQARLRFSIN
Chain of Cytochrome P450 3A4 (Homo sapiens) (P08684 whole entry, looked up): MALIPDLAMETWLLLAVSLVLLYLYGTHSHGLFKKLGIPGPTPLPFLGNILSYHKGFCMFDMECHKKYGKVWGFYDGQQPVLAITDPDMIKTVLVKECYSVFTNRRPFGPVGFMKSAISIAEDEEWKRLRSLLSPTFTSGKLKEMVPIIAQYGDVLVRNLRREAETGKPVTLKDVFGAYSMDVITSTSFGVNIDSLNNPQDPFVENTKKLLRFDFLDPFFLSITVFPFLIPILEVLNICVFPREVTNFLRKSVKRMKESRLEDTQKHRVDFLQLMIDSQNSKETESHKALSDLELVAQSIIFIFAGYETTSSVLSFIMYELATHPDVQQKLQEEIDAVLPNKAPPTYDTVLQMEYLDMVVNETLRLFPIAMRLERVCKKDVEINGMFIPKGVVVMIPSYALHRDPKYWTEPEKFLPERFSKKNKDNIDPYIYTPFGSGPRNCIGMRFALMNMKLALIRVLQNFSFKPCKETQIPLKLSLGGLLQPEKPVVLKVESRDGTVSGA

SMILES: CC(C)(C)CC(C)(C)N
- Potency [1]: inactive
- Potency [2]: 30.8 µM (active)
- Potency [3]: inactive

SMILES: O=C(O)c1ccccc1-c1ccc(C(F)(F)F)cc1
- Potency [4]: inactive
- Potency [5]: inactive
- Potency [3]: inactive

SMILES: CCCCCCCCCCC1CO1 (centres undefined)
- Potency [1]: inactive
- Potency [2]: inactive
- Potency [5]: inactive
- Potency [3]: inactive

SMILES: CN(C)C(=O)C(CCN1CCC(O)(c2ccc(Cl)cc2)CC1)(c1ccccc1)c1ccccc1
- Potency [2]: inactive
- Potency [3]: inactive

SMILES: OCC(O)[C@@H](O)[C@H](O)[C@H](O)CO[C@H]1O[C@H](CO)[C@@H](O)[C@H](O)[C@H]1O (some centres undefined)
- Potency [5]: inactive
- Potency [3]: inactive

SMILES: c1ccc(CCCc2ccccn2)cc1
- Potency [1]: 35.6 µM (active)
- Potency [2]: 22.4 µM (active)
- Potency [5]: inactive
- Potency [3]: inactive

SMILES: Cc1ccccc1Br
- Potency [5]: inactive
- Potency [3]: inactive

SMILES: CCC(C)(C)C1CCC(OC)CC1 (centres undefined)
- Potency [2]: inactive
- Potency [5]: inactive
- Potency [3]: inactive

SMILES: Cn1ccc2cc3c(cc21)CCN3C(=O)Nc1cccnc1
- Potency [2]: 0.0791 µM (active)
- activity change, negative = inhibition [5]: 2.6% [at 15.8 µM] (inactive)

SMILES: O=C1C(CCS(=O)c2ccccc2)C(=O)N(c2ccccc2)N1c1ccccc1 (centres undefined)
- Potency [1]: 30.9 µM (active)
- Potency [2]: inactive
- Potency [5]: inactive

SMILES: O=C(O)c1ccccc1S
- Potency [4]: inactive
- Potency [2]: inactive
- Potency [5]: inactive
- Potency [3]: inactive

SMILES: O=C(O)CCNC(=O)c1ccc(N=Nc2ccc(O)c(C(=O)O)c2)cc1
- Potency [4]: inactive
- Potency [2]: inactive
- Potency [5]: inactive
- Potency [3]: inactive

SMILES: COc1ccc(N=[N+]([O-])c2ccc(OC)cc2)cc1
- Potency [4]: 19.8 µM (active)
- Potency [2]: 7.03 µM (active)
- Potency [5]: inactive
- Potency [3]: inactive

SMILES: c1ccc(SCCSc2ccccc2)cc1
- Potency [4]: 3.53 µM (active)
- Potency [2]: 31.4 µM (active)
- Potency [5]: inactive
- Potency [3]: inactive

SMILES: CC/C=C\CCCCO
- Potency [4]: inactive
- Potency [2]: inactive
- Potency [5]: inactive
- Potency [3]: inactive

SMILES: Nc1cc(N)cc(C(=O)O)c1
- Potency [4]: 79.6 µM (active)
- Potency [2]: inactive
- Potency [3]: inactive

SMILES: CN(C)CCn1nnnc1SCC1=C(C(=O)O)N2C(=O)[C@@H](NC(=O)Cc3csc(N)n3)[C@H]2SC1
- Potency [1]: inactive
- Potency [2]: inactive
- Potency [3]: inactive
